Assay [1] is described as follows: inhibitors of TNFa-induced NFkB p65 translocation, primary screen, imaging, HUVEC, MLSMR starter and 10KST1 sets (AID 438;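 active = inhibition above 20% together with a positive visual image hit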;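 also: compound added about 3h40 before a 20 min TNFalpha stimulation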;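 as to inhibition: signal is the nuclear over cytoplasmic p65 intensity ratio per well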). The note with it: HUVEC TNFa-induced p65 nuclear translocation; cell count: measured here: nuclei count (cytotoxicity indicator), at 2.08 µM; inhibition: at 2 µM, stronger effect = higher value, 0% TNFa-plus-vehicle, 100% no-TNFa wells.
Assay [2] in a line: inhibitors of mutant huntingtin aggregation, primary screen, imaging, exon1htt(103Q)mCFP cells, high-content imaging (AID 483;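 active = visual image review flags a hit and inhibition of aggregation exceeds 20%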;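 also: compound exposure lasted 3 days before fixation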;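 as to nuclei count: percent of the per-plate median nuclei count of sample wells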). Particulars: exon1htt(103Q)mCFP cell line, aggregate imaging, at 2 µM; inhibition of aggregation: stronger effect = higher value; nuclei count: measured here: cell count, toxicity.
The nature of assay [3]: inhibitors of E-selectin induction by TNFa, primary screen, imaging, HUVEC, immunofluorescence, MLSMR starter and 10KST1 sets (AID 487;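 active = visually confirmed hit in the image check and inhibition above 20%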;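 as to inhibition: signal is fraction of cell area covered by stained E-selectin grains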;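 as to nuclei count: 100% = median nuclei count of all wells on the same plate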). The note with it: HUVEC TNFalpha-induced E-selectin immunofluorescence imaging, at 2 µM; inhibition: stronger effect = higher value; nuclei count: measured here: cell number, toxicity.
In assay [4] the target is Voltage-gated potassium channel subunit beta-2 (Rattus norvegicus) (UniProt P62483). Nature of the assay: KvBeta enzyme negative modulators, primary screen, biochemical, NADPH fluorescence (AID 622;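 active = fluorescence slope higher than the sample average by over 3 SD, cut at about -0.22 in these data, passing the limit was not always enough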;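 also: slope of raw intensity against log time taken from 70 to 1610 s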). The note with it: recombinant KvBeta, 4-cyanobenzaldehyde reduction, at 10 µM, stronger effect = higher value.
For assay [5] the target is unchanged. The assay can be described thus: KvBeta positive modulators, primary screen, biochemical, NADPH fluorescence (AID 623;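 active = NADPH fluorescence slope more negative than the mean of all samples by about 3 SD, 99.7% confidence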;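 also: fluorescence intensity change per second fitted from 20 to 320 s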). The note with it: Recombinant KvBeta, NADPH fluorescence decrease slope, 10 min; at 10 µM; stronger effect = lower value.
Assay [6] concerns the target Alpha-2C adrenergic receptor (Homo sapiens) (UniProt P18825). Nature of the assay: modulators of alpha2C/GIRK thallium flux, primary screen, cell-based, HEK293 alpha2C/GIRK1/2 (AID 624;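 active = fluorescence slope after compound addition differing from the mean of all screened samples at 99.7% confidence, in either direction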;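 also: slope of fluorescence ratio to pre-addition baseline per second over 15 to 24 s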). Particulars: thallium flux BTC fluorescence, at 10 µM, actives lie on both sides.
Assay [7] can be described thus: inhibitors of Sendai virus-induced IRF3 signaling, primary screen, TLR/RLR signaling modifier project, cell-based, Sendai virus stimulus, luciferase, 10K MLSCN set (AID 602276).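 Also: firefly luciferase from ISG56 promoter only with Renilla not read in this screen; 0% = Sendai virus plus DMSO and 100% = medium plus DMSO without virus.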 Particulars: HEK293 RL24 IRF3 luciferase reporter, at 10 µM, stronger effect = higher value. On the technique in general: A reporter such as luciferase makes a cellular process visible.
The nature of assay [8]: inhibitors of poly I:C-induced TLR3 signaling, primary screen, cell-based, poly I:C stimulus, luciferase, 10K MLSCN set (AID 602277;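 active = inhibition of the reporter signal at or above 50%; inactive = inhibition below 50%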). Particulars: HEK293-TLR3 RL24 IRF3 luciferase reporter, at 10 µM, stronger effect = higher value.

Activity calls are given as the source filed them.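 The calls were made as follows, unless noted: active = inhibition at or above 50% at 10 µM; inactive = inhibition below 50%.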

Chain of Alpha-2C adrenergic receptor (Homo sapiens) (P18825 whole entry, looked up): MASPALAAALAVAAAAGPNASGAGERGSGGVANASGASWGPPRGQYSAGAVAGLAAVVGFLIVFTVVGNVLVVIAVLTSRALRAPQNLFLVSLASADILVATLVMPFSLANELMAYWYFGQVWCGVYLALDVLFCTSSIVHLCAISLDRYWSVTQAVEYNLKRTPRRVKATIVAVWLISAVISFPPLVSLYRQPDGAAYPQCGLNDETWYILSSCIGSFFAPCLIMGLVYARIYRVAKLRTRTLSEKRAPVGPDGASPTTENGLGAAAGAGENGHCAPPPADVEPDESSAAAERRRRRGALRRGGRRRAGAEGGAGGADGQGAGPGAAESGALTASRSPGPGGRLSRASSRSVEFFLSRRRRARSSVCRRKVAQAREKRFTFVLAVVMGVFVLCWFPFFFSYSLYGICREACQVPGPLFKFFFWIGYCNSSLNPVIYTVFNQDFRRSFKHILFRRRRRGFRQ
Chain of Voltage-gated potassium channel subunit beta-2 (Rattus norvegicus) (P62483 whole entry, looked up): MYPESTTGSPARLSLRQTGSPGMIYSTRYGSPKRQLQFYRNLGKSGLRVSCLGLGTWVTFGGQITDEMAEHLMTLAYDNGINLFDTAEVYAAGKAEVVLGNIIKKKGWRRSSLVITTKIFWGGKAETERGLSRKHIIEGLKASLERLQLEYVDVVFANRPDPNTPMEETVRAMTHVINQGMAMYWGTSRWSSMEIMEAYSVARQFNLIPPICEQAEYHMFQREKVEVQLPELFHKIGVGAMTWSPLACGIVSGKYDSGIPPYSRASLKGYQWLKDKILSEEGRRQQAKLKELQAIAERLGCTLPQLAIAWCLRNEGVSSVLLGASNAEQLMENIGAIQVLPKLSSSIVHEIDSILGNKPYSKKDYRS

With `CCOC(=O)C1CCCN(CC(=O)NC2CC2)C1` (centres undefined), the cell count in assay [1] was 446. Moreover, the inhibition in assay [1] is 1.1% (inactive); in assay [3], -23.9% (inactive); in assay [7], 13.3% (inactive); in assay [8] it was 15.3% (inactive). Also, the inhibition of aggregation in assay [2] is -11.4% (inactive). The values for the nuclei count in assay [2] and in assay [3] were 98.9% and 101%, respectively. The fluorescence slope in assay [4] was -0.318 (inactive). For the same molecule, the NADPH fluorescence slope in assay [5] is -7.1e-05 (inactive). Further, the slope in assay [6] is 0.00531 (inactive).
In the case of `O=C1N(CCCCN2C(=O)C3(OCCO3)c3ccccc32)c2ccccc2C12OCCO2`, the cell count in assay [1] is 578. Moreover, the inhibition in assay [1] was -18.8% (inactive); in assay [3] it was -60.9% (inactive); in assay [7], 9.05% (inactive); in assay [8] it was 16.5% (inactive). Further, the inhibition of aggregation in assay [2] was -8.4% (inactive). The nuclei count amounted to 104% in assay [2] and 112% in assay [3]. Besides, the fluorescence slope in assay [4] is -0.381 (inactive). Besides, the NADPH fluorescence slope in assay [5] is 2.4e-05 (inactive). Moreover, the slope in assay [6] is 0.00398 (inactive).
`COCCn1c(C)cc(C(=O)COC(=O)c2n[nH]c3ccccc23)c1C`: the cell count in assay [1] is 330. Further, the inhibition in assay [1] is 3.7% (inactive); in assay [3] it was -26.9% (inactive); in assay [7], 71.8% (active); in assay [8], 49.1% (inactive). The inhibition of aggregation in assay [2] was 2.3% (inactive). Besides, the nuclei count came to 98.9% in assay [2] and 114% in assay [3]. In assay [4], the fluorescence slope is -0.5 (inactive). In addition, the NADPH fluorescence slope in assay [5] was -4.3e-05 (inactive). In addition, in assay [6], the slope is 0.00592 (inactive).
`CCCCS(=O)(=O)NC1=NCN(CCOC(=O)c2ccccc2)CN1`: the cell count in assay [1] amounted to 305. The inhibition is 0.8% (inactive) in assay [1], -50.4% (inactive) in assay [3], 13.9% (inactive) in assay [7] and 20.7% (inactive) in assay [8]. Further, the inhibition of aggregation in assay [2] is 5.7% (inactive). Besides, the nuclei count in assay [2] was determined as 116%; in assay [3], 112%. The fluorescence slope in assay [4] is -0.496 (inactive). Further, the NADPH fluorescence slope in assay [5] is -4.1e-05 (inactive). Also, the slope in assay [6] was 0.0043 (inactive).
Take `Cc1cccc(Nc2nc(N)nc(CN3CCC(C(N)=O)CC3)n2)c1C`: the cell count in assay [1] worked out at 720. Also, the inhibition in assay [1] was -4.3% (inactive); in assay [3], -35% (inactive); in assay [7], -22.9% (inactive); in assay [8], -60.3% (inactive). Also, the inhibition of aggregation in assay [2] was -5.8% (inactive). Further, the nuclei count is 108% in assay [2] and 123% in assay [3]. Moreover, the fluorescence slope in assay [4] is -0.628 (inactive). In assay [5], the NADPH fluorescence slope is -2.1e-05 (inactive). In assay [6], the slope is 0.0067 (inactive).
For the molecule `Cc1nc2cc(C(=O)O)ccc2n1-c1ccc(F)cc1F`, in assay [1], the cell count was found to be 672. Also, the inhibition in assay [1] is -1.5% (inactive); in assay [3] it was -12.5% (inactive); in assay [7], 4.77% (inactive); in assay [8], 27.2% (inactive). Also, the inhibition of aggregation in assay [2] is -2.2% (inactive). Besides, the nuclei count in assay [2] came out at 99.5%; in assay [3], 116%. In addition, the fluorescence slope in assay [4] is -0.527 (inactive). For the same molecule, in assay [5], the NADPH fluorescence slope was -4.1e-05 (inactive). In addition, in assay [6], the slope was 0.00687 (inactive).
`COc1cccc(N2CCN(Cc3nc(N)nc(Nc4ccccc4)n3)CC2)c1`: in assay [1], the cell count came out at 463. Also, the inhibition in assay [1] is -12.5% (inactive); in assay [3], 44.7% (inactive); in assay [7], 0.669% (inactive); in assay [8] it was 15.7% (inactive). Also, the inhibition of aggregation in assay [2] was 18.2% (inactive). The nuclei count is 84.7% in assay [2] and 93.5% in assay [3]. In addition, the fluorescence slope in assay [4] was -0.479 (inactive). Moreover, in assay [5], the NADPH fluorescence slope is -5.8e-06 (inactive). For the same molecule, the slope in assay [6] is 0.00543 (inactive).
In the case of `O=c1oc2ccccc2c2c1ncn2-c1ccccc1`, the cell count in assay [1] came to 375. The inhibition was 0% (inactive) in assay [1], -9.9% (inactive) in assay [3], 16.7% (inactive) in assay [7] and 27.6% (inactive) in assay [8]. Besides, the inhibition of aggregation in assay [2] is -20.2% (inactive). The nuclei count in assay [2] stood at 113%; in assay [3], 114%. Moreover, in assay [4], the fluorescence slope was -0.45 (inactive). In assay [5], the NADPH fluorescence slope is 7.5e-05 (inactive). Further, the slope in assay [6] was 0.00569 (inactive).
Consider `CCOC(=O)CSC1=C(C#N)C(c2ccc(C)o2)CC(=O)N1` (centres undefined), for which the cell count in assay [1] turned out to be 557. Further, the inhibition in assay [1] was 14.4% (inactive); in assay [3] it was -60% (inactive); in assay [7] it was 10.4% (inactive); in assay [8] it was 87.6% (active). Also, in assay [2], the inhibition of aggregation was 29.1% (inactive). Further, the nuclei count in assay [2] was determined as 3.4%; in assay [3], 95%. For the same molecule, in assay [4], the fluorescence slope is -0.511 (inactive). Further, the NADPH fluorescence slope in assay [5] was -2e-05 (inactive). In addition, in assay [6], the slope was 0.00803 (inactive).
As for `CN1CCN(CC(=O)N2c3ccccc3C(C)(c3ccccc3)CC2(C)C)CC1` (centres undefined), the cell count in assay [1] worked out at 352. In addition, the inhibition in assay [1] was 2.9% (inactive); in assay [3], -183% (inactive); in assay [7], 35.9% (inactive); in assay [8] it was 26.8% (inactive). Also, the inhibition of aggregation in assay [2] was -16.5% (inactive). Also, the values for the nuclei count in assay [2] and in assay [3] were 74.1% and 146%, respectively. Also, the fluorescence slope in assay [4] was -0.353 (inactive). In assay [5], the NADPH fluorescence slope was -6.8e-07 (inactive). In addition, the slope in assay [6] is 0.00483 (inactive).
Regarding `COCCCn1nnnc1SCC(=O)Nc1nc(C)c(C)s1`, in assay [1], the cell count was found to be 435. Besides, the inhibition was -5.5% (inactive) in assay [1], -133% (inactive) in assay [3], 2.9% (inactive) in assay [7] and 9.02% (inactive) in assay [8]. Moreover, the inhibition of aggregation in assay [2] is 14.2% (inactive). Further, the values for the nuclei count in assay [2] and in assay [3] were 58.2% and 104%, respectively. Further, in assay [4], the fluorescence slope was -0.499 (inactive). Further, in assay [5], the NADPH fluorescence slope is -5.5e-05 (inactive). Moreover, the slope in assay [6] is 0.00473 (inactive).
In the case of `Cc1occc1C(=O)N1CCN(Cc2ccccc2)CC1`, the cell count in assay [1] came out at 661. For the same molecule, the inhibition in assay [1] was -9% (inactive); in assay [3] it was -40.1% (inactive); in assay [7] it was 7.4% (inactive); in assay [8], 34.1% (inactive). Moreover, in assay [2], the inhibition of aggregation was 8.8% (inactive). Moreover, the nuclei count in assay [2] worked out at 75.8%; in assay [3], 104%. Also, the fluorescence slope in assay [4] is -0.483 (inactive). The NADPH fluorescence slope in assay [5] is -3.8e-05 (inactive). For the same molecule, the slope in assay [6] is 0.00745 (inactive).
Consider `CCOc1ccc(-c2nnc3sc(-c4c(OC)cccc4OC)nn23)cc1`, for which, in assay [1], the cell count was found to be 434. Besides, the inhibition in assay [1] is 2.8% (inactive); in assay [3], -65.6% (inactive); in assay [7], 10.1% (inactive); in assay [8] it was 3.17% (inactive). The inhibition of aggregation in assay [2] is 0.4% (inactive). The nuclei count in assay [2] was 102%; in assay [3], 111%. Further, the fluorescence slope in assay [4] was -0.609 (inactive). Further, the NADPH fluorescence slope in assay [5] is -3.7e-05 (inactive). Moreover, the slope in assay [6] was 0.00506 (inactive).
In the case of `Cc1cc(C)n(C2=NS(=O)(=O)c3ccccc32)n1`, the cell count in assay [1] amounted to 343. Further, the inhibition in assay [1] is -2.4% (inactive); in assay [3], 70.9% (active); in assay [7], -8.5% (inactive); in assay [8], -27.5% (inactive). In assay [2], the inhibition of aggregation was 7.1% (inactive). Further, the nuclei count was determined as 92% in assay [2] and 78.2% in assay [3]. Besides, the fluorescence slope in assay [4] was -0.576 (inactive). Also, the NADPH fluorescence slope in assay [5] was -1.6e-05 (inactive). For the same molecule, the slope in assay [6] is 0.00396 (inactive).

As a reminder, the inhibition is the change of the read-out against control, counted positive when it falls.
